Compounds without any hit were thinned out: in the full panel of roughly 79,000, 15% have a hit. Active and inactive are the calls of the source. No stated cut-off is given here; in the data, active means growth inhibition above about 70%; inactive means the rest.
Assays:
[1] = NCI Yeast Anticancer Drug Screen. Data for the rad52 strain (AID 147);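 further: 0% = growth of vehicle-treated control cultures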; conditions: S. cerevisiae rad52 mutant growth inhibition, hits give high values
Summary of the method: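 Genetically altered yeast (DNA damage repair defect) treated with compound; inhibition calculated relative to vehicle.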

[2] = NCI Yeast Anticancer Drug Screen. Data for the wt1 strain (AID 149);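 further: 0% = growth of vehicle-treated wt1 cultures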; conditions: S. cerevisiae wt1 strain (SPY 50644) growth inhibition, hits give high values
Summary of the method: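 Vehicle-normalised growth inhibition; strain wt1; compound exposure.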

[3] = NCI Yeast Anticancer Drug Screen. Data for the rad50EPP+ strain (AID 151);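 further: 0% = growth of vehicle-treated control cultures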; conditions: S. cerevisiae rad50 mutant strain, hits give high values
Summary of the method: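 Strain rad50EPP+; compound exposure; % growth inhibition vs vehicle.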

[4] = NCI Yeast Anticancer Drug Screen. Data for the rad50 strain (AID 155);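 further: 0% = growth of vehicle-only cultures of the same strain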; conditions: S. cerevisiae rad50 strain growth inhibition, hits give high values
Summary of the method: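 A DNA repair-deficient yeast mutant serves as the test organism; compound-induced growth inhibition is calculated against vehicle-treated cells.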

[5] = NCI Yeast Anticancer Drug Screen. Data for the mec2-1 strain (AID 157); conditions: S. cerevisiae mec2-1 strain, hits give high values
Summary of the method: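 Cells of the genetically defined mec2-1 yeast strain are incubated with test compound. Inhibition of growth is calculated against vehicle-treated controls.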

[6] = NCI Yeast Anticancer Drug Screen. Data for the rad14 strain (AID 159);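 further: 0% = growth of vehicle-treated control cultures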; conditions: S. cerevisiae rad14 strain growth inhibition, hits give high values
Summary of the method: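 Vehicle-treated cultures served as the baseline for growth inhibition of a DNA repair-mutant yeast strain exposed to each compound.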

[7] = NCI Yeast Anticancer Drug Screen. Data for the sgs1 mgt1 strain (AID 161);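 further: 0% = growth of cultures given vehicle only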; conditions: S. cerevisiae sgs1 mgt1 strain, hits give high values
Summary of the method: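 Read-out: growth inhibition vs vehicle controls. Cells: mutant yeast strain deficient in DNA damage repair.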

[8] = NCI Yeast Anticancer Drug Screen. Data for the CLN2oe strain (AID 163);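 further: 0% = growth of vehicle-only control cultures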; conditions: S. cerevisiae CLN2oe strain, hits give high values
Summary of the method: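 Strain altered in cell-cycle control, incubated with compound; growth compared to solvent-treated controls.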

[9] = NCI Yeast Anticancer Drug Screen. Data for the cln2 rad14 strain (AID 165);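 further: 0% = growth equal to vehicle treated cultures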; conditions: S. cerevisiae cln2 rad14 strain, hits give high values
Summary of the method: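 The screen exposed genetically defined yeast (cln2 rad14) to test compounds and scored growth inhibition relative to vehicle-treated controls.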

[10] = NCI Yeast Anticancer Drug Screen. Data for the bub3 strain (AID 167); conditions: S. cerevisiae bub3 mutant strain, hits give high values
Summary of the method: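 Inhibition values come from growth of compound-treated mutant yeast normalised to vehicle-treated controls.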

[11] = NCI Yeast Anticancer Drug Screen. Data for the wt2 strain (AID 169);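 further: 0% = growth of vehicle-treated yeast cultures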; conditions: S. cerevisiae wt2 strain growth inhibition, hits give high values
Summary of the method: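 Steps: yeast strain treated with compound; growth recorded; inhibition calculated relative to cultures given vehicle alone.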

[12] = NCI Yeast Anticancer Drug Screen. Data for the mlh1 strain (AID 171);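 further: 0% = growth of vehicle-treated control cultures of the same strain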; conditions: S. cerevisiae mlh1 strain growth inhibition, hits give high values
Summary of the method: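 Yeast screen: mutant strain plus compound, growth scored against vehicle control wells.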

[13] = NCI Yeast Anticancer Drug Screen. Data for the sgs1 strain (AID 173);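 further: 0% = growth of vehicle-only control cultures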; conditions: S. cerevisiae sgs1 mutant, hits give high values
Summary of the method: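 Inhibition of yeast growth served as the measure. The mutant strain was treated with each compound, and growth was normalised to cultures receiving vehicle alone.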

[14] = NCI Yeast Anticancer Drug Screen. Data for the mlh1 rad18 strain (AID 175); conditions: S. cerevisiae mlh1 rad18 strain growth inhibition, hits give high values
Summary of the method: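 Compound-treated yeast growth, normalised to vehicle controls. Strain bears defined DNA repair mutations.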

[15] = NCI Yeast Anticancer Drug Screen. Data for the rad18 strain (AID 177); conditions: S. cerevisiae rad18 mutant growth inhibition, hits give high values
Summary of the method: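 Inhibition values reflect reduced yeast growth compared with vehicle-treated controls, using a strain engineered with a DNA damage repair defect.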

[16] = at 5.0 µM (retest, dose inferred, filed as 0.5)
[17] = at 50.0 µM (retest, dose inferred, filed as 5.0)

Measured: growth inhibition

C/C(CCl)=N/NC1=NC(c2ccccc2Cl)P(=O)(NCCCNP2(=O)SC(N/N=C(/C)CCl)=NC2c2ccccc2Cl)S1 (stereo unspecified)
inactive: [1]; at 1.2 µM -2% | [1]; at 3.7 µM -2% | [1]; at 11.0 µM -2% | [1]; at 33.0 µM 5% | [1]; at 100.0 µM 8% | [2]; at 1.2 µM 3% | [2]; at 3.7 µM -4% | [2]; at 11.0 µM -5% | [2]; at 33.0 µM -3% | [2]; at 100.0 µM -1% | [3]; at 1.2 µM 0% | [3]; at 3.7 µM 2% | [3]; at 11.0 µM 10% | [3]; at 33.0 µM 43% | [3]; at 100.0 µM 33% | [4]; at 1.2 µM 4% | [4]; at 3.7 µM 4% | [4]; [16] -21% | [4]; at 11.0 µM 23% | [4]; at 33.0 µM 38% | [4]; [17] 8% | [4]; at 100.0 µM 34% | [5]; at 1.2 µM -4% | [5]; at 3.7 µM -4% | [5]; [16] -12% | [5]; at 11.0 µM -6% | [5]; at 33.0 µM -5% | [5]; [17] 2% | [5]; at 100.0 µM -1% | [6]; at 1.2 µM 0% | [6]; at 3.7 µM -1% | [6]; at 11.0 µM -4% | [6]; at 33.0 µM 2% | [6]; at 100.0 µM 5% | [7]; [16] -2% | [7]; [17] 51% | [8]; at 1.2 µM -13% | [8]; at 3.7 µM -4% | [8]; at 11.0 µM -1% | [8]; at 33.0 µM -16% | [8]; at 100.0 µM -22% | [9]; [16] -18% | [9]; [17] -4% | [10]; at 1.2 µM 0% | [10]; at 3.7 µM -5% | [10]; [16] -32% | [10]; at 11.0 µM 0% | [10]; at 33.0 µM 25% | [10]; [17] 61% | [10]; at 100.0 µM 18% | [11]; at 1.2 µM 0% | [11]; at 3.7 µM -2% | [11]; at 11.0 µM -2% | [11]; at 33.0 µM 17% | [11]; at 100.0 µM 13% | [12]; at 1.2 µM -2% | [12]; at 3.7 µM 3% | [12]; at 11.0 µM 4% | [12]; at 33.0 µM 22% | [12]; at 100.0 µM 16% | [13]; at 1.2 µM 0% | [13]; at 3.7 µM -2% | [13]; at 11.0 µM 0% | [13]; at 33.0 µM 19% | [13]; at 100.0 µM 16% | [14]; [16] -5% | [14]; [17] 18% | [15]; at 1.2 µM 1% | [15]; at 3.7 µM 10% | [15]; at 11.0 µM 9% | [15]; at 33.0 µM 27% | [15]; at 100.0 µM 23%
active: [4]; at 50.0 µM 96% | [5]; at 50.0 µM 96.3% | [7]; at 50.0 µM 93.2% | [9]; at 50.0 µM 92.3% | [10]; at 50.0 µM 95.2% | [14]; at 50.0 µM 95.9%

CCOP(=S)(S)OCC.[Pd]
inactive: [1]; at 1.2 µM 5% | [1]; at 3.7 µM 45% | [2]; at 1.2 µM 2% | [2]; at 3.7 µM 55% | [3]; at 1.2 µM 0% | [3]; at 3.7 µM 11% | [3]; at 11.0 µM 24% | [3]; at 33.0 µM 20% | [3]; at 100.0 µM 8% | [4]; at 1.2 µM 12% | [4]; at 3.7 µM 57% | [4]; [16] 67% | [4]; [17] 32% | [5]; at 1.2 µM 10% | [5]; at 3.7 µM 67% | [5]; [17] 51% | [5]; at 50.0 µM 67.9% | [6]; at 1.2 µM 0% | [6]; at 3.7 µM 17% | [6]; at 11.0 µM 60% | [7]; [16] 57% | [7]; [17] 36% | [8]; at 1.2 µM -3% | [8]; at 3.7 µM 20% | [8]; at 11.0 µM 59% | [9]; [16] 23% | [9]; [17] 9% | [10]; at 1.2 µM 6% | [10]; at 3.7 µM 63% | [11]; at 1.2 µM -2% | [11]; at 3.7 µM 59% | [12]; at 1.2 µM 4% | [12]; at 3.7 µM 56% | [13]; at 1.2 µM 13% | [14]; [17] 56% | [15]; at 1.2 µM 15%
active: [1]; at 11.0 µM 75% | [1]; at 33.0 µM 82% | [1]; at 100.0 µM 80% | [2]; at 11.0 µM 93% | [2]; at 33.0 µM 89% | [2]; at 100.0 µM 83% | [4]; at 11.0 µM 95% | [4]; at 33.0 µM 91% | [4]; at 50.0 µM 79.4% | [4]; at 100.0 µM 92% | [5]; [16] 80% | [5]; at 11.0 µM 95% | [5]; at 33.0 µM 87% | [5]; at 100.0 µM 85% | [6]; at 33.0 µM 75% | [6]; at 100.0 µM 75% | [7]; at 50.0 µM 76.1% | [8]; at 33.0 µM 76% | [8]; at 100.0 µM 77% | [9]; at 50.0 µM 76.5% | [10]; [16] 84% | [10]; at 11.0 µM 94% | [10]; at 33.0 µM 90% | [10]; [17] 86% | [10]; at 50.0 µM 80.9% | [10]; at 100.0 µM 83% | [11]; at 11.0 µM 95% | [11]; at 33.0 µM 91% | [11]; at 100.0 µM 85% | [12]; at 11.0 µM 94% | [12]; at 33.0 µM 88% | [12]; at 100.0 µM 84% | [13]; at 3.7 µM 77% | [13]; at 11.0 µM 95% | [13]; at 33.0 µM 93% | [13]; at 100.0 µM 88% | [14]; [16] 83% | [14]; at 50.0 µM 79.5% | [15]; at 3.7 µM 86% | [15]; at 11.0 µM 98% | [15]; at 33.0 µM 96% | [15]; at 100.0 µM 93%

Source: PubChem BioAssay (NCI)
